Inconclusive results are not listed. Active and inactive are the calls of the source. The call rests on the fitted dose curve; in most records, active means well fitted curve in the direction sought with a large enough effect; inconclusive means small, poorly fitted or top-dose-only effect, or another doubt; inactive means no such curve, though single readings can be large; an effect the other way counts as inactive or inconclusive.
Assays:
[1] = target: Glutathione peroxidase 1 (Homo sapiens) (UniProt P07203); assay: Primary qHTS Assay for Inhibitors of Recombinant Selenoprotein Glutathione Peroxidase 1 (GPX1) (AID 1845191); conditions: recombinant GPX1, GR-coupled NADPH fluorescence, 15 min; series mostly up to 27.7 µM; further: nearly all actives have a fitted effect of over 65% in size
Method in brief: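 GR-coupled assay: compounds preincubated 30 min at room temperature with GPX1, then reaction started with CHP; final 10 nM GPX1, 1 mM GSH, 0.5 mM CHP, 0.5 mM NADPH, 100 nM GR, 0.01% BSA, pH 7.5 Tris buffer. NADPH fluorescence (340/450 nm) read at 0 and 15 min.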

[2] = target: Phospholipid hydroperoxide glutathione peroxidase GPX4 (Homo sapiens) (UniProt P36969); assay: Primary qHTS Assay for Inhibitors of Recombinant Selenoprotein Glutathione Peroxidase 4 (GPX4) (AID 1845192); conditions: recombinant GPX4, GR-coupled NADPH fluorescence, 15 min; series mostly up to 27.8 µM; further: nearly all actives have a fitted effect of over 65% in size; on activity change, negative = inhibition: on the % scale 0 is the no-effect control and ±100 the full control effect
Method in brief: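 GR-coupled assay: recombinant GPX4 preincubated 30 min with compound at room temperature; final 200 nM GPX4, 1 mM GSH, 0.5 mM cumene hydroperoxide, 0.5 mM NADPH, 100 nM GR, 0.01% BSA, pH 7.5 Tris. NADPH fluorescence (340/450 nm) read at 0 and 15 min.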

[3] = target: Luciferin 4-monooxygenase (Photinus pyralis) (UniProt P08659); assay: Primary firefly luciferase (FLuc) qHTS assay for identification of artifact compounds. (AID 1845220); conditions: purified firefly luciferase, luminescence, 5 min; series mostly up to 54.1 µM; further: nearly all actives have a fitted effect of over 60% in size;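 on activity change, negative = inhibition: plate controls were DMSO vehicle for no effect and no enzyme for full effect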
Method in brief: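 D-luciferin and ATP (10 uM each, final) in Tris acetate buffer pH 7.6 were incubated with compounds for 15 min at room temperature. The reaction was started with 10 nM Photinus pyralis luciferase and luminescence read after 5 min. Percent inhibition was fitted to a 4-parameter Hill equation.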

[4] = Primary fluorescence-based thiol-reactive (MSTI) qHTS assay for identification of artifact compounds. (AID 1845221); conditions: MSTI thiol-reactivity probe, 1 h; series mostly up to 53.8 µM; further: nearly all actives have a fitted effect of over 65% in size; further: potency means the concentration at half of the fitted maximal effect;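 on activity change, negative = thiol reactive: thiol-reactive compounds lower the probe fluorescence signal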
Method in brief: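 MSTI probe at 4 uM final in 2% DMSO/PBS pH 7.4; compounds, 1 h at room temperature in dark. Fluorescence Ex/Em 525/598 nm, normalised to Acetyl-MSTI and MSTI, fitted to 4-parameter Hill.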

Sequence of Phospholipid hydroperoxide glutathione peroxidase GPX4 (Homo sapiens) (P36969 whole entry, looked up): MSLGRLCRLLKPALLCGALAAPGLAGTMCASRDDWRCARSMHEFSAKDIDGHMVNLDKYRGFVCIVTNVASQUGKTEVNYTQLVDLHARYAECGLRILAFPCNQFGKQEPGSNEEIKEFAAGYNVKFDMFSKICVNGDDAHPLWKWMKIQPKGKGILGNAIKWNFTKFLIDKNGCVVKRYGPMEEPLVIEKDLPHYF
Sequence of Glutathione peroxidase 1 (Homo sapiens) (P07203 whole entry, looked up): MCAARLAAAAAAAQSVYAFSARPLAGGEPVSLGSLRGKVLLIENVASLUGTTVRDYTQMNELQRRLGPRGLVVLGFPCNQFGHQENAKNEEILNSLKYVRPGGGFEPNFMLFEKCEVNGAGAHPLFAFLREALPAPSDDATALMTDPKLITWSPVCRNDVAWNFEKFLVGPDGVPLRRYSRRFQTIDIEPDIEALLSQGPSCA

CC(=O)N[C@H]1[C@H](O[C@H]2CC[C@]3(C)C4CC=C5[C@@H]6CC(C)(C)CC[C@]6(C(=O)O)[C@H](O)C[C@@]5(C)[C@]4(C)CC[C@H]3C2(C)C)O[C@H](CO)[C@@H](O)[C@@H]1O (stereo partly specified)
inactive: Potency [1] | Potency [2] | Potency [3] | Potency [4]

C=CC1(C)C=C2CC[C@H]3[C@@](C)(C(=O)O)CCC[C@]3(C)C2CC1 (stereo partly specified)
inactive: Potency [1] | Potency [2] | Potency [3] | Potency [4]

C[C@@H]1CC[C@]2(C(=O)O[C@@H]3O[C@H](CO[C@@H]4O[C@H](CO)[C@@H](O)[C@H](O)[C@H]4O)[C@@H](O)[C@H](O)[C@H]3O)CC[C@]3(C)C(=CCC4[C@@]5(C)CC[C@H](O)[C@](C)(C(=O)O)C5CC[C@]43C)[C@@H]2[C@]1(C)O (stereo partly specified)
inactive: Potency [1] | Potency [2] | activity change, negative = inhibition [3] -0.663% [at 11.6 µM] | activity change, negative = thiol reactive [4] 22.8% [at 11.5 µM]

CC1OC(OC2C(OC3C(O[C@H]4CC[C@@]5(C)C(CC[C@]6(C)C5CC=C5C7CC(C)(C)CC(O)[C@]7(C)CC[C@]56C)C4(C)C)OC(C(=O)O)C(O)C3O)OCC(O)C2O)C(O)C(O)C1O (stereo partly specified)
inactive: Potency [1] | Potency [2] | activity change, negative = inhibition [3] 4.47% [at 11.6 µM] | activity change, negative = thiol reactive [4] 167% [at 11.5 µM]

O=C(/C=C/c1ccc(O)c(O)c1)O[C@H]1[C@@H]2C=CO[C@@H](O[C@@H]3O[C@H](CO)[C@@H](O)[C@H](O)[C@H]3O)[C@@H]2[C@@]2(CO)O[C@@H]12
active: Potency [4] 2.07 µM
inactive: Potency [1] | Potency [2] | Potency [3]

C=C(C)C1Cc2c(ccc3c2OCC(c2ccc(O)cc2O)C3)O1 (stereo unspecified)
inactive: Potency [1] | Potency [2] | Potency [3] | Potency [4]

COCC1OC(n2cnc3c(=O)[nH]cnc32)C(O)C1O (stereo unspecified)
inactive: Potency [1] | Potency [2] | Potency [3] | Potency [4]

COC(=O)C1=CO[C@@H](O[C@@H]2O[C@H](CO)[C@@H](O)[C@H](O)[C@H]2O)[C@H]2[C@@H]1[C@H](O)[C@H](O)[C@]2(C)O
inactive: Potency [1] | Potency [2] | Potency [3]
active: Potency [4] 13 µM

CC(CC12CCCN1C(=O)C1CCCN1C2=O)OC(N)=O (stereo unspecified)
inactive: Potency [1] | Potency [2] | Potency [3] | Potency [4]

CC(=O)OCC(Cc1ccccc1)NC(=O)C(Cc1ccccc1)NC(=O)c1ccccc1 (stereo unspecified)
inactive: Potency [1] | Potency [2] | Potency [3] | Potency [4]

C/C=C/C=C/C=C/C(=O)OC1C=C2C(O)OC(=O)[C@]2(O)[C@@]2(C)CCCC(C)(C)[C@H]12 (stereo partly specified)
inactive: Potency [1] | Potency [2] | Potency [3] | Potency [4]

C=C1CCC2C(C)(C)CC(O)CC2(C)C1CCC(C)CC(=O)O (stereo unspecified)
inactive: Potency [1] | Potency [2] | Potency [3]
active: Potency [4] 18.5 µM

C=C1C(O)CC2C(C(=O)O)=COC(O[C@@H]3O[C@H](COC(=O)c4ccc(O)cc4)[C@@H](O)[C@H](O)[C@H]3O)C12 (stereo partly specified)
inactive: Potency [1] | Potency [2] | Potency [3]
active: Potency [4] 5.19 µM

CCCN1CCC[C@@H](c2cccc(S(C)(=O)=O)c2)C1
inactive: Potency [1] | Potency [2] | Potency [3] | Potency [4]

C/C=C/C=C/C1=C2C(=O)C3(C)C4C(C(=O)CC(O)/C=C/C)=C(O1)C1(C)C2C2(C)OC1(O)C4(C)OC23O (stereo unspecified)
active: Potency [4] 5.82 µM
inactive: Potency [1] | Potency [2] | Potency [3]

CC1OC(O[C@@H]2[C@@H](O)[C@H](OC(=O)[C@]34CCC(C)(C)C[C@H]3C3=CCC5[C@@]6(C)CC[C@H](O[C@@H]7O[C@H](C(=O)O)[C@@H](O)[C@H](O[C@@H]8OC[C@@H](O)[C@H](O)[C@H]8O)[C@H]7O[C@@H]7O[C@H](CO)[C@H](O)[C@H](O)[C@H]7O)[C@@](C)(C=O)C6CC[C@@]5(C)[C@]3(C)C[C@H]4O)O[C@H](C)[C@@H]2OC2OC(C)C(OC3OCC(O)C(O)C3O)C(O)C2O)C(O)C(O)C1O (stereo partly specified)
inactive: Potency [1] | Potency [2] | activity change, negative = inhibition [3] 1.64% [at 11.6 µM] | activity change, negative = thiol reactive [4] 288% [at 11.5 µM]

CO[C@@H]1[C@]2(O)C(=O)N3/C=C\C(C)(C)c4[nH]c5ccccc5c4/C=C\3C(=O)N2[C@]23[C@H](CO)C(C)(C)N2c2ccccc2[C@]13O
inactive: Potency [1] | Potency [2] | Potency [3]
active: Potency [4] 1.84 µM

COc1cc(C2OCC3(O)C(c4ccc(O[C@@H]5O[C@H](CO)[C@@H](O)[C@H](O)[C@H]5O)c(OC)c4)OCC23O)ccc1O (stereo partly specified)
inactive: Potency [1] | Potency [2] | Potency [3] | Potency [4]

Cn1cc(CCn2cnc(-c3cnn(C)c3)c2-c2ccc(C#N)cc2)cn1
inactive: Potency [1] | Potency [2] | Potency [3] | Potency [4]

— PubChem BioAssay (NCATS)
